In publication PMC5540273 (PLoS ONE, 2017):

Test system: p38-delta
Settings: concentration: 1 μM, replicates: in singlicate; n = 1
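Further: KINOMEscan kinase panel screen.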

Compound	%Inh [%]
CCn1c(-c2nonc2N)nc2ccccc21 [SB-693162/GW549034]	0
Nc1n[nH]c2nnc(-c3ccccc3)c(-c3ccccc3)c12 [GW554060]	27
O=C(Nc1ccc2c(c1)OCO2)NC1CCN(c2ccnc(NCc3ccc(F)cc3)n2)CC1 [GSK1379859]	28
COc1cc2ncn(-c3cc(OCc4ccncc4Br)c(C(N)=O)s3)c2cc1OC [GW854278]	30
COc1cccc(-n2cnc3c(N)ncnc32)c1 [SKF-97416]	0
COc1cccc(C2=C(Nc3cccc(C(=O)O)c3)C(=O)NC2=O)c1 [SB-390770]	34
O=C(Nc1n[nH]c2nc(-c3ccccc3)c(Br)cc12)C1CC1 [SB-708998]	0
COc1ccc(Nc2nccc(N3CCC(NS(=O)(=O)c4ccc(NC(C)=O)cc4)C3)n2)cc1 (stereo not drawn) [GSK1379729]	30
Cl.NS(=O)(=O)c1cccc(Nc2cc(-c3ccc(F)cc3)n[nH]2)c1 [GW824645]	0
COc1cc2ncn(-c3cc(OCc4ccc(S(C)(=O)=O)cc4)c(C(N)=O)s3)c2cc1OC [GW869979]	0
Nc1nc(-c2ccccc2F)c(-c2ccnc3ccccc23)s1 [GW560459]	36
CN1C(=O)C(Nc2cc(Cl)c(O)c(Cl)c2)=C(c2ccc(Cl)cc2)C1=O [SB-404321]	21
Nc1n[nH]c2ncc(-c3ccccc3)cc12 [SB-517081]	24
COc1cc(Nc2ccnc3ccc(C(F)(F)F)cc23)cc(OC)c1OC [GW577382]	4
CN(C)c1cc(-c2ccc3c(N)n[nH]c3c2)nc(N)n1 [GSK2219329]	37
COc1cccc(C2=C(N(C)c3ccccc3)C(=O)NC2=O)c1 [SB-334865]	42
COc1ccc(-c2coc3ccc(-c4nnc(SCc5cccc(C#N)c5)o4)cc23)cc1	16
Cc1c(Cn2c(C)nn3c(=O)cc(N4CCO[C@H](C)C4)nc23)cccc1C(F)(F)F [GSK2373690]	41

Compound	%Inh [%]
C[C@@H]1CC[C@H](C(=O)NC2CCCCC2)CN1c1cc(-c2ccc3c(N)n[nH]c3c2)nc(N)n1 [GSK2291363]	42
COc1ccc(-n2cnc3c(N)ncnc32)cc1 [SKF-97236]	0
CCCC(=O)Nc1n[nH]c2ncc(-c3cccc4ccccc34)cc12 [SB-642057]	26
O=C(Nc1n[nH]c2nc(-c3ccccc3)c(Cl)cc12)C1CC1 [SB-734909]	10
Nc1nc(N)c2nc(-c3ccccc3)[nH]c2n1 [SKF-12778]	19
COC(=O)c1c(-c2ccccc2)c2cc(Br)ccc2c(=O)n1Cc1ccc(S(C)(=O)=O)cc1	38
FC(F)(F)c1ccc(-c2ncn(CCCN3CCOCC3)c2-c2ccncc2)cc1 [SB-217780]	42
COC(=O)c1c(-c2ccccc2)c2cc(C)ccc2c(=O)n1Cc1ccccc1	21
Cc1ccccc1COc1cc(-n2cnc3cc(Cl)ccc32)sc1C(N)=O [GW813349]	0
Cc1cc(Nc2nc(-c3cccc(C)n3)nc3ccccc23)ccn1 [GW872411]	0
COc1cc2nccc(Nc3cccc(Oc4ccccc4)c3)c2cc1OC.Cl [GW284543]	22
COc1cc2ncn(-c3cc(OCCCc4ccccc4)c(C(N)=O)s3)c2cc1OC [GSK205189]	6
Cc1nc(N(C)[C@H]2CN(C(=O)CC#N)CC[C@H]2C)c2cc[nH]c2n1	0
Cc1nnc(-c2ccc(C)c(-c3ccc(C(=O)O)cc3)c2)o1 [GW608005]	2
COc1ccc(-c2cc3c(C)nc(N)nc3n([C@H]3CC[C@H](O)CC3)c2=O)cn1	0
Cc1nnc(-c2ccc3ncn(-c4ccc(S(C)=O)cc4)c3c2)o1 (stereo not drawn)	1
CCC(=O)c1c(-c2ccccc2)c2cc(Cl)ccc2c(=O)n1Cc1cc(S(C)(=O)=O)n(CC(F)F)n1	19
CCC(=O)c1c(-c2ccccc2)c2cc(Cl)ccc2c(=O)n1Cc1cc(S(C)(=O)=O)n(CC(N)=O)n1	16
